From PubChem BioAssay AID1018 (Sanford-Burnham Center for Chemical Genomics, 2008)
The whole screen tested about 200,000 compounds, of which about 15 (0.007%) were called active. Cut-off read from the data, not from the text of the source: active = displacement above about 50%; inactive = the rest. The entries come from a sample that favours actives as a whole.

Each compound was assayed against E3 ubiquitin-protein ligase XIAP (Homo sapiens) (UniProt P98170) (assay: small molecules displacing peptide from XIAP – biochemical, IAP family, fluorescence polarization (AID 1018)). Settings: XIAP BIR domain, at 20 µM, hits give high values.
Chain of E3 ubiquitin-protein ligase XIAP (Homo sapiens) (P98170 whole entry, looked up, the tested form may be a part): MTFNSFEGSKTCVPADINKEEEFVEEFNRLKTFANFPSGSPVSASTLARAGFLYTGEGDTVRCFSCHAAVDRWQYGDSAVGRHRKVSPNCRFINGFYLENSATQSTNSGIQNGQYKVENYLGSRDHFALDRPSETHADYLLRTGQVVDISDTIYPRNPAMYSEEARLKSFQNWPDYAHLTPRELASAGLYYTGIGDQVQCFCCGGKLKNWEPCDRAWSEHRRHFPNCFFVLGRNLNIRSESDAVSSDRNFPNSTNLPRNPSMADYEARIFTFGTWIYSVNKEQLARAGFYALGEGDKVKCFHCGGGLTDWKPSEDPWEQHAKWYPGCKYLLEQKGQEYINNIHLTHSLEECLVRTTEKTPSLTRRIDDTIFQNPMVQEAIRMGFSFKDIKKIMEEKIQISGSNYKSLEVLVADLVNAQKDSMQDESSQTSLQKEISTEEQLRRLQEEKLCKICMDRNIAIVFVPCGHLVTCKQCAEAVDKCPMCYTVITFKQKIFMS

displacement, active:
CCN1/C(=C/c2ccc3cc(C)ccc3[n+]2C)Sc2ccc3sccc3c21 72.1%
COC(=O)c1cc2n3ccccc3c(C)c(-c3ccccc3)c-2c1C(=O)OC 72.2%
CC(C)c1ccc(C2NC(=O)NC3=C2CCc2ccccc23)cc1 (configuration not stated) 52.5%
CC(=O)COc1cc(C)cc2oc(=O)c(C)c(C)c12 61.1%
O=C(CNC(=O)c1ccc(N2C(=O)c3ccccc3C2=O)cc1)OCC(=O)c1ccc(Cl)cc1 77.6%
O=C(c1ccc2c(=O)n(C3CCCC3)c(=S)[nH]c2c1)N1CCCCCC1 68.1%
O=C(O)CCCNc1cc(N2CCC3(CC2)OCCO3)c2noc3c2c1C(=O)c1ccccc1-3 87.1%

displacement, inactive:
S=C(Nc1ccc(Cl)cc1)N1CCN(C2CCCCC2)CC1 -3.9%
CCNc1ccc2noc3c2c1C(=O)c1ccccc1-3 -8.9%
CCN(CC)S(=O)(=O)c1ccc(C)c(NC(=O)COC(=O)CNC(=O)c2ccc(C(C)(C)C)cc2)c1 -10.4%
CCCOC(=O)/C(=C\C=C\c1ccco1)NC(=O)c1ccccc1 -0.1%
CCOC(=O)c1c(-c2ccc(C)o2)csc1NC(=O)CSc1nnnn1-c1ccccc1 -8.2%
O=C(Nc1nnc(Cc2ccc(Cl)cc2)s1)C1CCCO1 (configuration not stated) -3.9%
COc1cc(C)c(Cl)c(C)c1S(=O)(=O)NC1CC(C)(C)NC(C)(C)C1 -4.7%
Cc1ccc(C(=O)Nc2ncc(C)s2)o1 -3.4%
CC(=O)c1cc(-c2ccccc2)n(CC(=O)Nc2cc(C)cc(C)c2)c1C -1%
O=C1c2ccccc2-c2onc3ccc(NCc4ccco4)c1c23 76.4%
COc1ccccc1CCc1nnc(CCC(=O)NCCCOc2cccnc2)o1 -4.3%
COC(=O)c1c(Cl)c2n3ccccc3c(C)c(-c3ccccc3)c-2c1C(=O)OC -0.6%
CCCCCCCCNC(=O)c1cnsn1 -0.1%
CC(=O)C(C)Oc1cc(C)cc2oc(=O)c(C)c(C)c12 (configuration not stated) -5.9%
CCOC(=O)C(=O)Nc1cc(Cl)ccc1C -10.6%
Cc1sc2ncn(-c3ccccc3)c(=O)c2c1C 4.2%
COc1ccc(NC(=O)OCCN2CCN(Cc3ccccc3)CCC2=O)cc1 -8%
O=C(Cn1c(=O)oc2cc(S(=O)(=O)N3CCCCC3)ccc21)N1CCc2ccccc2C1 -5.2%
CCC(C(=O)O/N=C(\N)c1ccc(Cl)cc1)c1ccccc1 (configuration not stated) -3.6%
CCOC(=O)c1c(C(=O)OCC)c(C)n(N2C(=O)CSC2=S)c1C -39.5%
Cc1[nH]n(-c2ccc([N+](=O)[O-])cc2)c(=O)c1C=NCCN1CCN(C(=O)c2ccccc2)CC1 -2.6%
O=C(Cn1cc2c(n1)CCCCC2)NC1CCN(Cc2ccccc2)CC1 -4.9%
CCCCCC(=O)N1CCN(CCN=CC2=C(O)CC(c3ccc(OC)c(OC)c3)CC2=O)CC1 (configuration not stated) -3.4%
Cc1onc(-c2c(F)cccc2Cl)c1C(=O)N1CCc2ccccc2C1 -8.4%
CCN1CCCC1CNC(=O)Cn1cccc1C(=O)c1ccccc1 (configuration not stated) -6.4%
O=C(c1cc(COc2ccc(F)cc2F)on1)N1CCSCC1 -0.5%
O=c1[nH]c2cc3c(cc2cc1CN(Cc1cccnc1)C(=S)NCc1ccco1)OCO3 -8.9%
Cc1ccc(C2NC(=O)NC3=C2CCc2ccccc23)cc1 (configuration not stated) -5.1%
COc1ccc(C(=O)NC(=S)N2CC(C)OC(C)C2)cc1OC (configuration not stated) -1.8%
Cc1nn(CCC#N)c2[nH]c(=O)cc(C(F)(F)F)c12 -4.9%
O=C(COc1cccc(NC(=O)c2cccc([N+](=O)[O-])c2)c1)c1ccc(Br)cc1 -6.2%
CN(C)S(=O)(=O)c1ccc(C(=O)Nc2ccnn2C2CCCCC2)cc1 -3.3%
Cc1ccc(Cn2cccc2C2=NC(C)CO2)cc1 (configuration not stated) -0.2%
C[N+]1(CC(=O)OCCCc2ccccc2)CCCC1 -9.6%
O=C(O)C(Cc1ccccc1)N1Cc2ccccc2C1=O (configuration not stated) -8.8%
CC(/C=C1\SC(=S)N(NC(=O)c2ccccc2C)C1=O)=C\c1ccccc1 -1.8%
O=c1c(Cc2ccc(F)cc2)c(O)ccn1CCc1ccccn1 -4.4%
COc1cc2nc(CN3CCN(S(=O)(=O)c4ccc(Cl)cc4)CC3)[nH]c(=O)c2cc1OC -6.8%
CCOC(=O)N1CCC(N2Cc3cccc(C(=O)Nc4ccc(OC)c(OC)c4)c3C2=O)CC1 1.9%
COc1ccc(CN2C(=O)c3cccnc3C2Nc2ccc(OC)c(Cl)c2)cc1 (configuration not stated) -2%
O=C(CCCOc1ccccc1)Nc1ccc(S(=O)(=O)N2CCOCC2)cc1 -4.6%
N=C1C(c2ccccc2)=C(O)CN1c1ccccc1N1CCOCC1 -6.4%
CC(=O)Nc1ccccc1OCC(=O)NCCc1ccc(Cl)cc1Cl -8.3%
CCC(/C=N/NC(=O)C(=O)N/N=C/C(CC)CC)CC -0.2%
Cc1cccc(OCC(=O)NNC(=O)c2cccs2)c1 -3.8%
CN(C)CCCOC(=O)COc1ccc(C(C)(C)C)cc1 -1.4%
CCN(c1ccccc1)S(=O)(=O)c1cc(C(=O)Nc2ccccc2Cl)ccc1F -5.8%
CC1CCCN(C(=O)c2ccc3c(=O)n(C4CCCC4)c(=S)[nH]c3c2)C1 (configuration not stated) -8.7%
COC(=O)c1cn(NC(=O)c2ccc3c(c2)OCO3)c(=O)c2ccccc12 -3.5%
Cc1cc(OCC(=O)C(C)(C)C)c2c(C)c(C)c(=O)oc2c1 -1.7%
COc1ccc(N(CC(=O)NCCSC2CCCCC2)S(C)(=O)=O)c(OC)c1 -4.6%
CCCOC(=O)c1sc2nc3c(cc2c1N)C(=O)CCC3 -6%
C=C(C)C1Cc2c(C)nn(-c3cccc4ccccc34)c2C1 (configuration not stated) -4.8%
O=c1[nH]nc(CNc2ccc(OC(F)(F)F)cc2)c2ccccc12 -3.9%
O=C1c2ccccc2-c2onc3ccc(N4CCCC4)c1c23 -14.9%
Fc1cccc(Cn2cc(C(=S)N3CCOCC3)c3ccccc32)c1 -4.3%
Cc1cccc2cc(COC(=O)C(C)C)c(=O)[nH]c12 -4.3%
CC1(C)NC(C)(C)c2nonc2/C1=N\O -3.8%
CCOC(=O)/C=C/S(=O)(=O)c1ccc(NC(C)=O)cc1 -2.6%
Cc1cc(=O)[nH]c(S/C=C/c2ccccc2)n1 0.7%
CCOC(=O)CSC(=S)NC(=O)c1ccc(OC)cc1 -1.6%
Cc1ccc(N/C(N)=N/c2nc(CSc3ccc(C)cc3)cc(=O)[nH]2)cc1 1.1%
O=[N+]([O-])c1ccccc1OCCCN1CCOCC1 -4.4%
Cc1ccccc1NC(=O)Cc1c(O)c2ccccc2[nH]c1=O -1.1%
CSc1nnc(-c2cccs2)n1-c1ccccc1 0.8%
CC(C)Oc1cccc(C(=O)C2CCCN(Cc3ccc4nonc4c3)C2)c1 (configuration not stated) -5.9%
CC(=O)Nc1ccc(NC(=O)C(C)c2cccc(C(=O)c3ccccc3)c2)cc1 (configuration not stated) 2.4%
COc1ccc(OC)c(NC(=O)C23CC4CC(C2)CC(n2cnc(Br)n2)(C4)C3)c1 -3.2%
O=C(Cn1cc(CCO)nn1)N1CCNCC1 -26.3%
COc1cccc(-c2cc(C(=O)NCCCn3ccnc3)c3ccccc3n2)c1 -3%
CC(C)(C)n1nnnc1C(c1cccnc1)N1CCN(c2cccc(C(F)(F)F)c2)CC1 (configuration not stated) -2.9%
CN(C)c1nc(N)nc(CSc2nnnn2-c2ccccc2)n1 -5.7%
O=C(COc1ccc(Cl)cc1[N+](=O)[O-])N/N=C/c1cccs1 -10.2%
COc1ccc(CN2C(=O)c3cccnc3C2Nc2cc(Cl)c(OC)cc2OC)cc1 (configuration not stated) 9.6%
CCC(C)(C(=O)NC1CCCC1)N(Cc1cccs1)C(=O)c1ccc2c(c1)OCO2 (configuration not stated) -5.3%
Cc1ccc(N2N=C(c3ccc(Br)cc3)CCC2=O)cc1 -4.4%
Cc1ccc(-c2[nH]nc3c2C(c2ccccc2OC(=O)N2CCOCC2)C(C#N)=C(N)O3)cc1 (configuration not stated) 1.4%
COc1ccccc1N1CCN(C(=O)CCN2C(=O)c3cccc4cccc(c34)C2=O)CC1 -4.4%
CCOC(=O)Nc1ccc(OC)cc1S(=O)(=O)N1CCCCC1 -2.5%
O=C(NC1CCCc2ccccc21)c1ccc(S(=O)(=O)N2CCOCC2)cc1 (configuration not stated) -3.4%
O=C(COc1ccccc1)Nc1ccncc1 -2.7%
Cc1ccc(NC(=O)c2ccc(Cl)nc2)cc1 -3.5%
O=C(OCCC1Oc2cccnc2NC1=O)c1ccc(F)cc1 (configuration not stated) -2.6%
O=S(=O)(/C=C/c1ccccc1)N1CCN(c2ccccc2)CC1 -3.9%
CC(=O)C(C(C)=O)C1(O)C(=O)c2ccccc2C1=O -3.4%
